This passage reports growth results from PubChem BioAssay (NCI).

The panel holds about 83,000 compounds, 20% with a hit somewhere; the sample as a whole holds those more often.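 Cell lines were cultured in 96-well plates, exposed to a single compound concentration, and assessed for percent growth 48 hours later.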 Values without a mark were called inactive. Activity calls are given as the source filed them. How the source made its calls: active means growth percent below 10; inactive means the rest.

This test deals with MDA-MB-468 breast. The test can be described thus: NCI-60 one-dose screen, 48 h (100 = growth as untreated, 0 = no growth, -100 = all killed). The conditions noted are these: 10 µM unless noted.
Turning to `[O]=[Sn]([CH]1CCCCC1)[CH]1CCCCC1`, the growth was -92.2% (active).

Turning to `NNc1ccccc1`, the growth was 109%. For the compound `CCCCOc1ccc(C(N)Cc2ccccc2)cc1` (centres undefined), the growth was 76.2%. Take `CCC(=O)C(CC(C)N1CCCCCC1)(c1ccccc1)c1ccccc1` (centres undefined): the growth was 95.6%. Consider `C=CC(O)CN1CC1CC` (centres undefined), for which the growth was 105%. Take `CC(C)(NC(=O)O[C@@H]1CN2CCC1CC2)c1csc(-c2ccc(F)cc2)n1`: the growth was 85.2%. For `CCCCCSC1C2C(=O)C(Br)=CC13CCNc1c(O)c4c5c(c13)=[N+]2CCC=5C=N4` (centres undefined), the growth was -30.5% (active).

In the case of `COC(=O)[C@@H](C)C[C@H](Cc1ccccc1)NC(=O)c1csc([C@@H](C[C@H](C(C)C)N(C)C(=O)[C@@H](NC(=O)[C@H]2CCCCN2C)C(C(F)(F)F)C(F)(F)F)OC(C)=O)n1`, the growth is 51.7%.

Take `Cc1ccc2c(C(C[N+](=O)[O-])c3cccs3)c(-c3ccccc3)[nH]c2c1` (centres undefined): the growth is -5.47% (active). Turning to `CSc1cc(/C=C(\C)[C@@H]2C[C@@H]3O[C@]3(C)CCC[C@H](C)[C@H](O)[C@@H](C)C(=O)C(C)(C)[C@@H](O)CC(=O)O2)n(CCNC(=O)OC(C)(C)C)n1`, the growth is 66%. Regarding `CCOC(=O)P(=O)(OCC)OCC`, the growth was 110%. In the case of `CCCCCCCCCCCCCC[P+](CCCCCC)(CCCCCC)CCCCCC`, the growth is -88.3% (active). `Nc1ccc(-c2nc3cc(F)ccc3[se]2)cc1F`: the growth was -21% (active). Take `CC[C@H](CC[C@@H](C)[C@H]1CC[C@H]2[C@@H]3CC[C@H]4C[C@]5(CC[C@]4(C)[C@H]3CC[C@]12C)OO[C@](C)(C(F)(F)F)O5)C(C)C`: the growth is 95.2%.
